Source: PubChem BioAssay
Marburg entry: blocks Marburg virus binding or cell entry; Marburg virus pseudotype entry/binding inhibition, cell-based; Potency, µM (highest dose often 49.2 µM), hits mostly inhibitors; 18,000 tested, 6.5% active; AID 720532
LASV entry inh: Lassa virus entry inhibition | Potency, µM (highest dose often 49.2 µM), hits mostly inhibitors | 18,000 tested, 4.1% active | Lassa virus pseudotyped entry inhibition, cell-based qHTS | AID 720533
Numbers stand for hits; n = inactive; u = inconclusive; x = no result given; ! = not active in a repeat; [ ] = another dose, or the depositor's remark. Sampled rows, rich in hits. Any-hit rate of the full collection: about 8.6%. Calls come from the whole dose curve; tested in HEK293 cells.

SMILES | Marburg entry | LASV entry inh
Cc1c(C(=O)N(C)C2CCCCC2)sc2nc3ccc(N)cc3n12 | 22.4µM | u
CC(C)n1cnc2c(NCc3ccccc3)nc(NCCO)nc21 | n | n
COc1ccccc1C1CN(Cc2c(C)nc3sccn23)Cc2ccccc2O1 (centres undefined) | n | n
Clc1cccc(Nc2nnc(-c3ccccc3)c3ccccc23)c1 | 7.1µM! | 3.5µM
COc1ccc2cc1Oc1ccc(cc1)CC1c3cc(c(OC)cc3CCN1C)Oc1c(OC)c(OC)cc3c1C(C2)N(C)CC3 (centres undefined) | 1.6µM | 11µM
Cn1cc(C=C2C(=O)Nc3cccnc32)c2ccccc21 | n | n
CCCCCC(=O)N1C[C@@H](O)[C@H](n2cc(COC(=O)c3ccccc3)nn2)C[C@H]1c1ccccc1 | n | n
c1ccc(-c2nc(-c3cccc4ccccc34)c(Nc3ccc4ccccc4c3)o2)cc1 | n | n
COc1ccc([C@]23Cc4cc(OC)c(OC)cc4[C@H](O2)C2=C(CCCC2=O)O3)cc1 | n[8.59 µM] | n[8.59 µM]
Nc1ncnc2nc[nH]c12 | n | n
CCC(C(=O)O)c1ccccc1 (centres undefined) | n | n
Cc1ccc(/C=C2/CNC/C(=C\c3ccc(C)cc3)C2=O)cc1 | 3.5µM | 11µM
COC(=O)C1=C(C)N(CC2CC2)C(N(C)Cc2ccc(OC)cc2)=NC1c1ccccc1 (centres undefined) | n[8.59 µM] | n[8.59 µM]
C[C@H]1CC[C@@H]2[C@@H](C)[C@H]3[C@H](C[C@H]4[C@@H]5CC=C6CC(O[C@@H]7O[C@H](CO)[C@H](O)[C@H](O[C@@H]8O[C@H](CO)[C@@H](O)[C@H](O)[C@H]8O)[C@H]7O[C@H]7O[C@@H](C)[C@H](O)[C@@H](O)[C@H]7O)CC[C@]6(C)[C@H]5CC[C@]34C)N2C1 (some centres undefined) | 16µM | 32µM
CCC(C)c1cc([N+](=O)[O-])cc([N+](=O)[O-])c1OC(=O)OC(C)C (centres undefined) | u | 18µM
CCC(=O)c1ccc(O)cc1 | n | n
CCN1CCC(N[C@H]2C[C@@H](C(=O)NC)N(Cc3cccc4ccccc34)C2)CC1 | u | n
CC(C)CCOC(=O)c1ccc(N(C)C)cc1 | n | n
CN(C)CCCc1cc(C(=O)Nc2ccc(-c3ccncc3)cc2)ccc1O | 6.3µM | 35µM!
OCCNCCCOc1cccc(Cl)c1Cl | 6.3µM | u
CN1CCOC(c2ccccc2)c2ccccc2C1 (centres undefined) | 11µM! | u
COc1cc(/C=C/C(=O)N2CCCCC2=O)cc(OC)c1OC | 13µM | 11µM
CN(C)CCOC(c1ccccc1)c1ccccc1 | 28µM! | u
Oc1cccc(-c2c3nc(c(-c4cccc(O)c4)c4ccc([nH]4)c(-c4cccc(O)c4)c4nc(c(-c5cccc(O)c5)c5ccc2[nH]5)CC4)C=C3)c1 | u | 25µM
c1ccc(C2(c3ccccc3)CC2C2=NCCN2)cc1 (centres undefined) | n | n
SMILES | Marburg entry | LASV entry inh
COc1ccc(C[C@H]2NC[C@H](O)[C@H]2OC(C)=O)cc1 | u | 3.5e-05µM
CC=C(C)C(=O)O[C@H]1C(C)=C2[C@@H]3OC(=O)[C@@](C)(O)[C@@]3(O)[C@@H](OC(=O)CCC)C[C@](C)(OC(C)=O)[C@@H]2[C@@H]1OC(=O)CCCCCCC | 40µM | 40µM
COc1ccccc1CNc1ncncc1-c1ccc(N(C)C)cc1 | n | n
C=C1C([C@@H](O)C[C@H](C)C2O[C@@]3(CCCCO3)CC[C@H]2C)OC2CC[C@@]3(CC[C@@H](/C=C/[C@@H](C)C4CC(C)=C[C@]5(O4)O[C@H](C[C@@](C)(O)C(=O)O)CCC5O)O3)OC2[C@@H]1O (some centres undefined) | u | 1.1µM
COC(=O)c1cc(CNC(=O)c2ccc3ncccc3c2)cc(NC(=O)c2ccccc2Cl)c1 | n | n
COc1cc(/C=C/C(=O)O)cc(OC)c1OC | n | n
CC(C)NC[C@@H](O)COc1cccc2ccccc12 | u | n
C=CCCCN1C(=O)NC(c2ccccc2)C(C(=O)OC)=C1C (centres undefined) | n[8.59 µM] | n[8.59 µM]
CC=CC1=CC2=CC(=O)C(C)(OC(=O)c3c(C)cc(O)cc3O)C(=O)C2=CO1 (centres undefined) | n[8.59 µM] | x
CC(C)NCC(O)COc1ccccc1-n1cccc1 (centres undefined) | u | n
O=C(Cc1ccc(Cl)c(Cl)c1)N1CCCC[C@H]1CN1CCCC1 | u | n
CCCCNCC(O)c1ccc(O)cc1 (centres undefined) | n | n
O=c1c2ccccc2[se]n1-c1ccccc1 | 22.4µM! | 25.1µM!
CCCCCC(=O)N1C[C@@H](n2cc(-c3ccc(F)cc3)nn2)[C@H](O)C[C@H]1c1ccccc1 | u | n
CCCCCCCCCCCCCCCC(=O)O[C@@H]1CC(C)=C(/C=C/C(C)=C/C=C/C(C)=C/C=C/C=C(C)/C=C/C=C(C)/C=C/C2=C(C)C[C@@H](OC(=O)CCCCCCCCCCCCCCC)CC2(C)C)C(C)(C)C1 | n | n
COC(=O)C1=C(C)N(Cc2ccccc2)C(=NCC2CC2)NC1c1ccc(Br)cc1 (centres undefined) | n[8.59 µM] | n[8.59 µM]
O=C(OCCN1CCCCC1)C(O)(c1ccccc1)c1ccccc1 | n | n
O=C(NCCN1CCOCC1)c1cnn(-c2nccc(-c3ccccc3F)n2)c1C1CC1 | n | n
Cc1cccnc1-c1cccc2c1OC(CNC(=O)C(=O)c1ccccc1)C2 (centres undefined) | n | n
CC(C)(C)[C@]1(O)CCN2C[C@H]3c4ccccc4CCc4cccc(c43)[C@@H]2C1 | 11µM | u
C[C@H]1[C@H]2CC[C@H]3[C@@H]4CC=C5C[C@@H](N(C)C)CC[C@]5(C)[C@H]4CC[C@]23CN1C | 3.2µM | n
CC12C(=O)OC(=O)C1(C)C1CCC2O1 (centres undefined) | 3.5µM | 2.8µM
CCCCCC(=O)N1C[C@H](n2cc(C3CC3)nn2)[C@@H](O)C[C@H]1c1ccc(Cl)cc1 | n | u
CCCCC(=O)OCC(=O)[C@]1(O)Cc2c(O)c3c(c(O)c2[C@@H](O[C@H]2C[C@H](NC(=O)C(F)(F)F)[C@H](O)[C@H](C)O2)C1)C(=O)c1c(OC)cccc1C3=O | u | 2.8µM
COC(=O)[C@]1(C)CC[C@@]2(C)CC[C@@]3(C)C4=CCc5c(cc(O)c(O)c5C)[C@]4(C)CC[C@@]3(C)C2C1 (some centres undefined) | u | 17.8µM
SMILES | Marburg entry | LASV entry inh
Clc1ccc(-c2nn3ncccc3c2-c2ccnc(Nc3ccccc3)n2)cc1 | 6.3µM | x
CC[C@@]1(O)CC(O)c2c(cc3c(c2O)C(=O)c2c(O)ccc(O)c2C3=O)C1C(=O)OC (some centres undefined) | n | n
CN(C)CCC(c1ccccc1)c1ccccn1 (centres undefined) | u | n
O=C(C1CCCCC1)N1C[C@@H](n2cc(-c3ccc(F)cc3)nn2)[C@@H](O)C[C@@H]1c1ccccc1 | n | x
C[C@@H]1[C@@H](c2ccccc2)Oc2c(Cl)cccc2S(=O)(=O)N1Cc1ccc(F)cc1 | u | n
Cc1cc2c(c(=O)n1-c1ccccc1)[C@H]1O[C@](c3ccsc3)(Cc3ccccc31)O2 | u | n[8.59 µM]
